These results are taken from ChEMBL document CHEMBL1961873, “Compounds: GSK PKIS; Assays: Nanosyn kinase panel” (2012).

By inhibition is commonly meant the relative decrease from the control value, in per cent.

Values joined by “and” are separate entries in the source; they are usually repeats but may differ in a detail not shown here. Equal entries are not always repeated.

Assay [1] has as its target Casein kinase I isoform gamma-2 (Homo sapiens) (UniProt P78368). As to conditions: at 1 µM.
Assay [2] has as its target Casein kinase I isoform gamma-3 (Homo sapiens) (UniProt Q9Y6M4). As to conditions: at 0.1 µM.
The target is the same in assay [3]. As to conditions: at 1 µM.
In assay [4] the target is Cyclin-dependent kinase 1 (Homo sapiens) (UniProt P06493). As to conditions: at 0.1 µM.
Assay [5] shares this target. As to conditions: at 1 µM.
For assay [6], the target named is Cyclin-dependent kinase 2 (Homo sapiens) (UniProt P24941). The following applies: at 0.1 µM.
Assay [7] has the same target. As to conditions: at 1 µM.
The target is the same in assay [8]. The following applies: at 0.1 µM. The source holds these as a separate data set.
For assay [9] the target is unchanged. The following applies: at 1 µM. The source holds these as a separate data set.
For assay [10], the target named is CDK3/Cyclin E (Homo sapiens) (UniProt P24864+Q00526). As to conditions: at 0.1 µM.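 Also: reported percentages are mean inhibition values.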
Chain of CDK3/Cyclin E (Homo sapiens) (P24864 whole entry, looked up): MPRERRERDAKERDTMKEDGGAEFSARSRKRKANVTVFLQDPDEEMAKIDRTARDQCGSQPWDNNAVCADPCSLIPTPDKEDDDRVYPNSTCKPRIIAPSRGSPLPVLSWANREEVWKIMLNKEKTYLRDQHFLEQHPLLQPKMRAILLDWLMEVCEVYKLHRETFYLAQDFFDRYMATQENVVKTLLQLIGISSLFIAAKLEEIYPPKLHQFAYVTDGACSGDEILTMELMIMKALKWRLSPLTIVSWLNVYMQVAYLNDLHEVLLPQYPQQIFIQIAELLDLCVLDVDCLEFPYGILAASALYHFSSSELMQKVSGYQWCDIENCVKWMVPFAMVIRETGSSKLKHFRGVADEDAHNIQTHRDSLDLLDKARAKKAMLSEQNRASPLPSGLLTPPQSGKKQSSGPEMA
Chain of CDK3/Cyclin E (Homo sapiens) (Q00526 whole entry, looked up): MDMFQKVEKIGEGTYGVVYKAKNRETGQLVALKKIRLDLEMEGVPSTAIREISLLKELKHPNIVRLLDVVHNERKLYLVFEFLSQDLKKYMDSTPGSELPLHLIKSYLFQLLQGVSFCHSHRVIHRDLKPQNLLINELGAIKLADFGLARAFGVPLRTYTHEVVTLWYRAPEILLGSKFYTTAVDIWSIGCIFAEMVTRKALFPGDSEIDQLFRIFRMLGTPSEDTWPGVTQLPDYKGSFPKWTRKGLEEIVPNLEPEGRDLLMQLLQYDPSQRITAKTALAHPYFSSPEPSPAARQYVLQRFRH

Chain of Casein kinase I isoform gamma-2 (Homo sapiens) (P78368 whole entry, looked up, canonical isoform): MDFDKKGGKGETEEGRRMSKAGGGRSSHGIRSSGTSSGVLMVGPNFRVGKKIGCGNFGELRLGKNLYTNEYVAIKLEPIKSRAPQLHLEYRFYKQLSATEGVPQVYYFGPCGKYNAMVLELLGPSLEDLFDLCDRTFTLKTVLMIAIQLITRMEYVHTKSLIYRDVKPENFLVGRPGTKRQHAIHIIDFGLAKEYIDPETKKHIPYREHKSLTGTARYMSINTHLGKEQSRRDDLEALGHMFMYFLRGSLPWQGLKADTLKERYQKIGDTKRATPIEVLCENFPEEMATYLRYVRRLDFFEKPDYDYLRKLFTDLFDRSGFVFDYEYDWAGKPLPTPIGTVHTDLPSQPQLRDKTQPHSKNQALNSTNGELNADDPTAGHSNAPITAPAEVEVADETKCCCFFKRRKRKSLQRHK
Chain of Cyclin-dependent kinase 1 (Homo sapiens) (P06493 whole entry, looked up): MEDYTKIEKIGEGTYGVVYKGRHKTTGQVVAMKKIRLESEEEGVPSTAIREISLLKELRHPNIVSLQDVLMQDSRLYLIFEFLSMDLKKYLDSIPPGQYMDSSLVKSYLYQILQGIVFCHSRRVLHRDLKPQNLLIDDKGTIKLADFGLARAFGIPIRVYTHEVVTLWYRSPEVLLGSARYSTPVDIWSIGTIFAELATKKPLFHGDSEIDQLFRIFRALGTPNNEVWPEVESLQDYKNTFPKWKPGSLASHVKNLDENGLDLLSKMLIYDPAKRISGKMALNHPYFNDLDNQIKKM
Chain of Casein kinase I isoform gamma-3 (Homo sapiens) (Q9Y6M4 whole entry, looked up, canonical isoform): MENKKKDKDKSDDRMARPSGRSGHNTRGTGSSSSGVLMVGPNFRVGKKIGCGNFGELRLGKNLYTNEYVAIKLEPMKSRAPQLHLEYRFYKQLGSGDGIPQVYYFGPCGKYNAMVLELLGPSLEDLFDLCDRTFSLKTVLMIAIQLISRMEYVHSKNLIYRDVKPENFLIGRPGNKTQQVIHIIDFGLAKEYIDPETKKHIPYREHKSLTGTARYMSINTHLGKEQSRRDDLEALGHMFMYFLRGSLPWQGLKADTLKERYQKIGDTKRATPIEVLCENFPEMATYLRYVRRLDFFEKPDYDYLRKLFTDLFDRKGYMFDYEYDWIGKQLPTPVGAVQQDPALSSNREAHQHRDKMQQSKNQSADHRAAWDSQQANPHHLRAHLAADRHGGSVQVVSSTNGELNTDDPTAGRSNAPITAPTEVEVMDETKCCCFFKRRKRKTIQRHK

Take `Fc1cccc(COc2ccc(Nc3ncncc3C#Cc3ccccc3)cc2Cl)c1`: the inhibition amounted to 4.69% in [1]; 4.31% in [2]; 4.88% in assay [3]; 0.35% in assay [4]; 1.89% in assay [5]; 1.7% in assay [6]. The inhibition was 5.5% in assay [7], 4.38% in assay [8], 4.99% in [9] and 1.59% in assay [10].

In the case of `CN(c1ccc(NC(=O)NCCN2CCOCC2)cc1)c1ccnc(Nc2ccc(CS(C)(=O)=O)cc2)n1`, the inhibition was 1.47% in [1]; 2.29% in assay [2]; 2.32% in assay [3]; -0.38% in assay [4]; 2.55% in assay [5]; 1.15% in assay [6]. Besides, the inhibition was 11.3% in assay [7], 3.19% in assay [8], 4.7% in assay [9] and 0.76% in assay [10].

With `Nc1nccc(-c2c(-c3ccc(F)cc3)ncn2C2CCNCC2)n1`, the inhibition in assay [1] was 1.81% and 6.64%; in [2] it was -1.77% and 1.52%; in [3] it was 15.6% and 20.3%; in [4], 0.24% and 0.46%; in [5], 2.44% and 1.3%; in assay [6] it was 4.08% and 1.21%. The inhibition in [7] was -7.29% and 6.19%; in [8], -1.76% and 0.82%; in [9], -0.76% and 1.53%; in assay [10], -0.31% and 0.39%.

In the case of `Cc1cc(O)cc(C)c1/C=C/c1cncc(C(N)=O)c1`, the inhibition turned out to be 2.37% in assay [1]; 2.87% in [2]; 2.49% in [3]; 0.12% in assay [4]; 1.3% in [5]; 1.56% in assay [6]. Besides, the inhibition was 1.98% in [7], 2.51% in [8], 3.29% in assay [9] and -0.91% in assay [10].

Turning to `Nc1nonc1-c1nc2cnccc2n1C1CC1`, the inhibition in assay [1] is 3.78% and -0.61%; in assay [2] it was 3.26% and -1.06%; in assay [3], 2.82% and 0.84%; in assay [4] it was 1.19% and -3.89%; in assay [5], 8.14% and 3.98%; in [6], 5% and 1.12%. The inhibition in [7] was 28% and 29.5%; in assay [8], 5.56% and 1.64%; in assay [9] it was 23.7% and 19.1%; in assay [10], 3.57% and 1.86%.

As to `CCS(=O)(=O)c1ccc(OC)c(Nc2ncc(-c3cccc(F)c3)o2)c1`, the inhibition in assay [1] is 4.64%; in assay [2] it was 3.7%; in assay [3], 4.58%; in [4] it was 1.72%; in assay [5], 0.96%; in assay [6], 3.74%. The inhibition in assay [7] was 4.31%; in [8] it was 4.05%; in assay [9] it was 5.69%; in assay [10], -0.92%.

In the case of `Cc1cc(O)cc(C)c1/C=C/c1cncc(C(=O)OC(C)(C)C)c1`, the inhibition in [1] amounted to 3.13%; in assay [2], 2.26%; in [3], 3.16%; in [4] it was 0.41%; in [5] it was 3.26%; in assay [6], 1.03%. Further, the inhibition came out at 0.25% in assay [7], 2.66% in assay [8], 6.74% in [9] and 0.28% in [10].

As to `COC(=O)Nc1nc2ccc(Oc3ccc(NC(=O)Nc4cc(C(F)(F)F)ccc4F)cc3)cc2s1`, the inhibition in assay [1] is -0.08%; in assay [2] it was -1.45%; in [3] it was 0.18%; in [4], 0.44%; in assay [5], 3.26%; in assay [6] it was 1.75%. Moreover, the inhibition in assay [7] was determined as 3.03%; in [8] it was 1.36%; in assay [9], 2.74%; in [10], 0.88%.

As for `COc1cc(N2CCN(C(C)C)CC2)ccc1Nc1nc(Nc2cccc3ncccc23)c2cc[nH]c2n1`, the inhibition in assay [1] is -1.47%; in assay [2], -2.11%; in assay [3], 0.2%; in assay [4], 1.38%; in [5], 4.94%; in assay [6] it was 1.96%. For the same compound, the inhibition stood at 3.44% in assay [7], 2.69% in assay [8], 4.49% in [9] and 1.33% in [10].

For `CCn1c(-c2nonc2N)nc2cncc(C(=O)NCCNC)c21`, the inhibition in assay [1] worked out at 5.17%; in assay [2], 3.69%; in assay [3], 3.84%; in [4], 0.45%; in assay [5] it was 0.67%; in assay [6], 0.58%. The inhibition is 3.6% in assay [7], 2.89% in assay [8], 5.11% in assay [9] and -2.24% in [10].

`CS(=O)(=O)CCNCc1ccc(-c2ccc3ncnc(Nc4ccc(OCc5cccc(C(F)(F)F)c5)cc4)c3c2)o1`: the inhibition in [1] is 3.89%; in assay [2], 3.14%; in assay [3] it was 2.45%; in assay [4], 1.34%; in assay [5] it was 0.34%; in [6], 2.27%. In addition, the inhibition was 1.87% in assay [7], 2.01% in assay [8], 3.44% in assay [9] and -1.58% in [10].

For `COc1cc(Nc2ncc(-c3ccccc3)o2)cc(OC)c1`, the inhibition came out at 5.36% in [1]; 5.09% in [2]; 3.43% in assay [3]; 0.36% in assay [4]; 4.4% in assay [5]; 1.87% in assay [6]. Besides, the inhibition in assay [7] is 12.7%; in [8], 3.39%; in assay [9], 15.1%; in [10], -1.04%.

Regarding `COc1cc(N2CCN(C(C)C)CC2)ccc1Nc1nc(Nc2cccc(F)c2C(=O)O)c2cc[nH]c2n1`, the inhibition in [1] turned out to be 4.83%; in [2], 1.83%; in [3], 4.22%; in assay [4] it was 1.3%; in assay [5], 1.51%; in assay [6], 1.99%. In addition, the inhibition in [7] was found to be 5.79%; in [8], 4.11%; in [9] it was 4.66%; in assay [10] it was 4.48%.

On to `O=C(Nc1n[nH]c2nnc(-c3cccnc3)cc12)C1CC1`, for which the inhibition in assay [1] was -0.48%; in assay [2], -0.12%; in [3], 0.24%; in [4], 33.3%; in [5] it was 72.5%; in assay [6] it was 65.5%. For the same compound, the inhibition is 91.2% in assay [7], 38.9% in assay [8], 75.3% in [9] and 35.9% in assay [10].

Consider `O=C1Nc2ccccc2/C1=C1\CCc2cc(O)ccc21`, for which the inhibition in assay [1] came out at 8.01%; in assay [2] it was 4.01%; in assay [3], 6.11%; in assay [4], 1.03%; in assay [5], 3.82%; in assay [6], 3.01%. Moreover, the inhibition in [7] turned out to be 5.49%; in assay [8], 5.72%; in [9], 10.6%; in assay [10], 4.58%.

Consider `c1ccc(-c2n[nH]cc2-c2ccnc(-c3ccc(OCCn4ccnc4)cc3)c2)nc1`, for which the inhibition in assay [1] was 4.02%; in assay [2], 0.42%; in assay [3] it was 5.22%; in [4], -0.35%; in assay [5] it was 1.46%; in [6], 1.03%. Besides, the inhibition in [7] is -8.72%; in assay [8], 2.23%; in assay [9], 5.64%; in assay [10], 2.33%.
